Screens as filed in PubChem BioAssay.
Hedgehog inh: Sonic Hedgehog pathway inhibition; Shh-LIGHT2 Gli-luciferase reporter, 30 h; inhibition, % (test concentration not listed); actives 2.1% (n = 22,000);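 active means mean inhibition across valid replicates above about 65%, limit read from the data; inconclusive means mean under the limit, yet half or more replicates past it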;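 further: pathway switched on by Shh-conditioned medium diluted 1 in 25 in low serum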
MITF inh: inhibitors of MITF; TRPM1 promoter luciferase, luminescence, 24 h; inhibition, % (no concentration beside the values); actives 0.28% (n = 37,000); in the data active means inhibition above about 85%; inconclusive means no clear call, values can overlap the other calls; inactive means below about 68%;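 further: human melanocyte line stably carrying TRPM1 promoter luciferase reporter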
BJeLR viab HTS: lowers viability of BJeLR cells; BJeLR fibroblasts viability, CellTiterGlo ATP luminescence, 48 h; HRASV12, hTERT and SV40 LT/ST transformed; viability loss activity score, % (test concentration not listed); actives 0.64% (n = 30,000); AID 2275; in the data active means viability loss activity score above about 50%; inconclusive means no clear call, values can overlap the other calls; inactive means below about 35%;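 further: higher score means fewer live cells and less ATP luminescence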
Active calls of the source: *; ? = inconclusive; . = no result given; ! = a repeat was not active. This excerpt belongs to a sample that is enriched for hits.

SMILES	Hedgehog inh	MITF inh	BJeLR viab HTS
CSC1=NN1c1cc(C)nc(N)n1	.	.	-7
C=CC(C)(C)[C@]12C=C(OC)C(=O)N3/C(=C/c4cnc[nH]4)C(=O)N[C@@]31N(OC)c1ccccc12	-4	11	0
COc1ccc(C(=O)O[C@H]2CC[C@@]3(C)[C@@H]4CC[C@H]5[C@]6(O)C[C@H](O)[C@@]7(O)[C@@H](CN8C[C@@H](C)CC[C@H]8[C@@]7(C)O)[C@]6(O)C[C@@]53O[C@]24O)cc1OC	-20	-10	-2
CC(C)c1cc2c(cc1O)[C@@]1(C)C[C@@H](O)CC(C)(C)C1CC2 (some centres undefined)	-21	-4	2
O=C(O)CP(=S)(c1ccccc1)c1ccccc1	9	16	6
S=C(Nc1ccccc1)N1CCCCC1c1cccnc1 (centres undefined)	.	.	-7
COc1cc[n+](OC(=O)N2CCCCC2)c(C)c1	.	.	4
CSc1nc(-c2ccc(Cl)cc2)nn1C(=O)N(C)C	.	.	-2
COc1cc(C)c(Oc2cc(C)cc(O)c2)c(O)c1	-7	9	-9
C=C1C(=O)O[C@@H]2/C=C(/C)CC/C=C(/C)C[C@@H](OC(=O)/C(=C/CO)CO)C12 (some centres undefined)	32	39	19
O=c1c2ccccc2[nH]c(=S)n1-c1cc(C(F)(F)F)cc(C(F)(F)F)c1	18	9	-1
O=c1c2ccccc2nc(CSc2ccccn2)n1-c1ccccc1Cl	.	-4	.
CCC(C)[C@H]1O[C@]2(C=C[C@@H]1C)C[C@@H]1C[C@@H](C/C=C(\C)[C@@H](OC3C[C@H](OC)C(O[C@H]4C[C@H](OC)[C@@H](O)[C@H](C)O4)[C@H](C)O3)[C@@H](C)/C=C/C=C3\CO[C@@H]4[C@H](O)C(C)=C[C@@H](C(=O)O1)[C@]34O)O2 (some centres undefined)	5	100*	-4
N#CC(C#N)=Cc1ccc(O)c(O)c1	?	1	0
c1ccc(CCCN2CCN(CCOC(c3ccccc3)c3ccccc3)CC2)cc1	86*	21	-4
CC(=O)O[C@H]1C[C@H](O[C@H]2[C@@H](O)C[C@H](O[C@H]3[C@@H](O)C[C@H](O[C@H]4CC[C@@]5(C)C(CCC6C5C[C@@H](O)[C@]5(C)[C@@H](C7=CC(=O)OC7)CC[C@]65O)C4)O[C@@H]3C)O[C@@H]2C)O[C@H](C)[C@H]1O[C@@H]1O[C@H](CO)[C@@H](O)[C@H](O)[C@H]1O (some centres undefined)	-12	29	109*
CSc1ncccc1C1=N/C(=C\N(C)C)C(=O)O1	.	.	-5
C[C@H]1O[C@@H](O[C@H]2[C@@H](O)C[C@H](O[C@H]3[C@@H](O)C[C@H](O[C@H]4CC[C@@]5(C)[C@H](CC[C@@H]6[C@@H]5CC[C@]5(C)[C@@H](C7=CC(=O)OC7)CC[C@]65O)C4)O[C@@H]3C)O[C@@H]2C)C[C@H](O)[C@@H]1O	3	48	134*
O=C(CSC(c1ccccc1)c1ccccc1)Nc1ccccc1	.	.	-5
CO[C@H]1C[C@H](OC2CCC3(C)C4CCC5(C)C(C6=CC(=O)OC6)CC(OC(C)=O)C5(O)C4CC[C@H]3C2)O[C@@H](C)[C@@H]1O (some centres undefined)	-3	10	99*
O=C1c2ccccc2-c2cccc3cccc1c23	-22	-99	74*
COC1CC(OC2C(C)OC(OC3C(C)OC(OC4C(C)OC(O[C@H]5CC[C@@]6(C)C(=CC[C@]7(O)C6CC(OC(=O)c6ccccc6)[C@@]6(C)[C@]7(O)CC[C@@]6(O)C(C)=O)C5)CC4OC)CC3OC)CC2OC)OC(C)C1O (some centres undefined)	-48	35	75*
c1ccc2c(c1)[nH]c1cnccc12	21	2	-3
COC(=O)[C@H]1O[C@@H]2C[C@H]3OC(n4cnc5c(N)ncnc54)[C@H](OC)[C@H]3O[C@@]2(O)[C@@H](O)[C@@H]1O (some centres undefined)	-7	9	-3
CCN1C[C@@]2(COC)C3[C@@H](OC)[C@H]4[C@@H]1[C@@]3(C1C[C@]3(O)[C@H](OC(=O)c5ccccc5)C1[C@]4(OC(C)=O)[C@@H](O)[C@H]3OC)[C@@H](OC)C[C@H]2O (some centres undefined)	48	-1	-3
SMILES	Hedgehog inh	MITF inh	BJeLR viab HTS
Fc1ccc(C(OCCN2CCN(CCCc3ccccc3)CC2)c2ccc(F)cc2)cc1	67*!	7	-7
CO[C@H]1[C@H](O)[C@H](O[C@H]2CC[C@]3(C)C4CC[C@]5(C)[C@H](C6=CC(=O)OC6)CC[C@]5(O)C4CC[C@@H]3C2)O[C@@H](C)[C@@H]1O[C@@H]1O[C@H](CO[C@@H]2O[C@H](CO)[C@@H](O)[C@H](O)[C@H]2O)[C@@H](O)[C@H](O)[C@H]1O (some centres undefined)	-5	31	100*
Cc1c2ccncc2c(C)c2c1[nH]c1ccccc12	71*	28	17
CC(C)(C)c1cc(C=C(C#N)C#N)cc(C(C)(C)C)c1O	104*	88*	71*
C[C@@H]1O[C@@H](O[C@H]2C[C@@H](O)[C@]3(CO)[C@H]4[C@H](O)C[C@]5(C)[C@@H](C6=CC(=O)OC6)CC[C@]5(O)[C@@H]4CC[C@]3(O)C2)[C@H](O)[C@H](O)[C@H]1O	-70	41	104*
O=C(CCN1CCOCC1)NC=Nc1cccnc1	.	.	-1
CO[C@H]1[C@H](O)[C@H](O[C@H]2CC[C@]3(C)C4CC[C@]5(C)[C@H](C6=CC(=O)OC6)CC[C@]5(O)C4CC[C@@H]3C2)O[C@@H](C)[C@@H]1O (some centres undefined)	-5	31	116*
Nc1ccc(CCN2CCN(c3cccc(C(F)(F)F)c3)CC2)cc1	42	7	-4
CCc1ccc(CN2CCN(Cc3cccc(OC)c3)CC2)cc1	.	1	0
CCc1cccc(CC)c1N(COC)C(=O)CCl	11	26	-9
CCN(CC)C(=O)c1ccc2c(c1)C1C3CCC(C3)C1C(c1ccccc1)N2 (centres undefined)	.	.	1
N#Cc1cc2c(nc1SCc1ccccc1Br)C1CCN2CC1	.	.	2
COC(=O)c1ccc(OP2(=O)COc3ccccc3OC2)cc1	-12	-3	-2
O=C(O)C1C2CC3CC(C2)CC1(n1ncc(N2CCOCC2)c(Cl)c1=O)C3 (centres undefined)	.	.	0
C=CCC1(NCCc2ccccc2)CCCCC1	.	-20	-5
CCN1CC2(COC)CCC(O)C34C5CC6C(OC)CC(O)(C5C6O)C(C(OC)C23)C14 (centres undefined)	-17	-2	3
CC(=O)O[C@@H](c1nc2ccccc2c(=O)n1[C@@H]1C[C@@]2(OC1=O)c1ccccc1N1C(=O)[C@H](C)N(O)[C@@H]12)C(C)C	14	15	-5
c1ccc2c(c1)cc1ccc3cccc4ccc2c1c34	22	-17	-4
N#CC(C#N)=NNc1ccc(OC(F)(F)F)cc1	82*	67	86*
